Test results published in PubChem BioAssay (Tox21).
Records with an inconclusive call do not appear. Where a call stands in place of a potency, no number is given. Some compounds were tested as several samples or in several runs, with calls that do not always agree. Activity calls are given as the source filed them. The call rests on the fitted dose curve; in most records, active means well fitted cell-killing curve with a large enough effect in the repeat runs; inconclusive means weak or mixed curves, or effect the other way; inactive means no such curve, though single readings can be large or run the other way.
Potency means the concentration at half of the fitted maximal effect.

Experiment: qHTS assay to identify small molecule antagonists of the sonic hedgehog signaling (Shh) pathway - cell viability counter screen (AID 1259367); further: nearly all actives have a fitted effect of over 55% in size
Conditions: NIH/3T3 Gli1-Luc viability, CellTiter-Fluor, 24 h; series mostly up to 92.4 µM
From the text: National Center for Advancing Translational Sciences [NCATS]
NIH Chemical Genomics Center [NCGC]
U.S. Environmental Protection Agency [EPA]
National Institutes of Environmental Health Sciences [NIEHS]
National Toxicology Program [NTP]
U.S. Food and Drug Administration [FDA]
The sonic hedgehog (Shh) pathway is essential for normal embryonic development. Dysregulation of the Shh pathway can cause severe developmental defects in organs. Therefore chemicals that interfere with the pathway are potential developmental toxicants. A cell line designated 3T3Gli1-Luc (DMB/OARSA/CFSAN/FDA, Laurel, MD), a NIH/3T3 derived clone containing stably integrated Gli1-Luc reporter is used to detect chemical interference of the Shh pathway, by changes in the expression of the firefly Luc gene under the control of the Gli1 transcriptional response element. This cell line was used to screen Tox21 libraries for identifying and prioritizing the potential developmental toxicants that interfere Shh pathway. Conditioned medium-stimulated mode was used to screen for chemicals inhibiting Shh signaling. The cytotoxicity of the compounds was tested in parallel by measuring the cell viability using CellTiter-Fluor assay system (Promega, Madison, WI) in the same wells.
Tox21 Assay Protocol Summary:
3T3 Gli1-Luc cells were dispensed at 2,000 per well in 5uL of culture medium into white solid bottom 1536-well plates (Greiner Bio-One, Monroe, NC) using a Multidrop Combi (Thermo Scientific, Waltham, MA) dispenser. The assay plates were incubated at 37 C and 5% CO2 for 4hr, and then 23nL of compounds dissolved in DMSO and positive control were transferred using a Pintool station (Wako, San Diego, CA). The compound transfer was followed by the addition of 1ul conditioned medium or assay buffer using two separate tips of Flying Reagent Dispenser (FRD, Aurora Discovery, San Diego, CA). The assay plates were incubated at 37C and 5% CO2 for 24hr. For viability read, after 23hr of compound treatment, 1uL of CellTiter-Fluor reagent (Promega Corporation, Madison, WI) was added to each well of the assay plates using Flying Reagent Dispenser (FRD, Aurora Discovery, San Diego, CA) and incubated the assay plates at 37C for 1hr. The fluorescence signal was quantified using a ViewLux plate reader (Perkin Elmer, Shelton, CT).
For `CCCC[P+](C)(CCCC)CCCC`, the Potency was “inactive”. In the case of `C=C(C)c1cccc(C(=C)C)c1`, the Potency is reported as “inactive”. In the case of `Cc1cc(=O)oc2cc(O)cc(O)c12`, the Potency is reported as “inactive”. With `CCO[C@@H]1O[C@H](C(COCc2ccccc2)OCc2ccccc2)[C@H](OCc2ccccc2)[C@H]1O` (stereo not given in full) the Potency was “inactive”. For `CC1(C)[C@@H](O)CC[C@]2(C)[C@H]3C(=O)C=C4[C@@H]5C[C@@](C)(C(=O)O)CC[C@]5(C)CC[C@@]4(C)[C@]3(C)CC[C@@H]12`, the Potency was “inactive”. For `O=S(=O)(O)c1ccc(N=Nc2c(O)ccc3ccccc23)cc1`, the Potency was 27.3 µM (active). In the case of `C1CCC(SSC2CCCCC2)CC1`, the Potency is reported as “inactive”. For `O[C@@H]([C@H](O)[C@H](O)CBr)[C@H](O)CBr`, the Potency was “inactive”. With `CC(CCc1ccccc1)NCC(O)c1ccc(O)c(C(N)=O)c1` (stereo not given) the Potency was 17.2 µM (active). In the case of `CCCC(=O)OCCc1ccccc1`, the Potency is reported as “inactive”. For `CCCNCCC`, the Potency was “inactive”. In the case of `Cc1nc(-c2ccc(Cl)cc2)oc1COC(C)(C)C(=O)O`, the Potency is reported as “inactive”. With `CCCCCCCCCCCCCC[N+](C)(C)Cc1ccccc1` the Potency was 27.7 µM (active) and inactive. In the case of `COC(=O)C1=C(C)NC(C)=C(C(=O)OCCN2CCN(C(c3ccccc3)c3ccccc3)CC2)C1c1cccc([N+](=O)[O-])c1` (stereo not given), the Potency is reported as “inactive”. With `CCCCCCCCCCC[C@@H](C[C@@H]1OC(=O)[C@H]1CCCCCC)OC(=O)[C@H](CC(C)C)NC=O` the Potency was “inactive”. In the case of `CC(C)NC[C@@H](O)COc1ccc(CC(N)=O)cc1`, the Potency is reported as “inactive”. In the case of `Nc1nc(-c2ccccc2)cs1`, the Potency is reported as “inactive”. In the case of `C=Cc1cccc(C)c1`, the Potency is reported as “inactive”. In the case of `CCCc1ccc(OCC(=O)N2CCN(C(=O)COc3ccc(CCC)cc3OC)CC2)c(OC)c1`, the Potency is reported as “inactive”. In the case of `CC1=Nc2ccccc2C1(C)C`, the Potency is reported as “inactive”. In the case of `CCCCCCCCCCOC(=O)c1ccccc1C(=O)OCCCCCCCC`, the Potency is reported as “inactive”. For `CCOC(=O)c1ccc(C2CCC(NC[C@H](O)COc3ccc(O)c(NS(C)(=O)=O)c3)CC2)cc1` (stereo not given in full), the Potency was 50.2 µM (active). For `CCc1oc2ccccc2c1C(=O)c1cc(I)c(O)c(I)c1`, the Potency was “inactive”. With `O=C(O)CCN(C1(C(=O)NO)CCCC1)S(=O)(=O)c1ccc(Oc2ccc(F)cc2)cc1` the Potency was “inactive”. With `NC[C@H]1O[C@H](O[C@H]2[C@H](O[C@@H]3O[C@H](CO)[C@@H](O)[C@H]3O)C(O)[C@H](N)C[C@@H]2N)[C@H](N)[C@@H](O)[C@@H]1O` (stereo not given in full) the viability change, negative = cytotoxic was -1.51% [at 8.39 µM] (inactive). For `O=C(O)[C@H](O)[C@@H](O)[C@H](O[C@@H]1O[C@H](CO)[C@H](O)[C@H](O)[C@H]1O)[C@H](O)CO`, the Potency was “inactive”. For `CCCCCCCC/C=C\CCCCCCCCN`, the Potency was “inactive”. For `O=S(=O)(O)c1ccc(Nc2nc(Nc3ccc(/C=C/c4ccc(Nc5nc(Nc6ccc(S(=O)(=O)O)cc6)nc(N(CCO)CCO)n5)cc4S(=O)(=O)O)c(S(=O)(=O)O)c3)nc(N(CCO)CCO)n2)cc1`, the Potency was “inactive”. For `C=CCCC(=O)/C=C/C1C(C)=CCCC1(C)C` (stereo not given), the Potency was “inactive”. With `CCC(CC)(CC(=O)Nc1cccc(/C=C/c2nc(C3CCC3)cs2)c1)C(=O)O` the Potency was “inactive”. For `CCCCCCCCCCCCOCCOCCOCCOCCOCCOCCOCCOCCOCCO`, the Potency was “inactive”. With `c1ccc(SSc2ccccc2)cc1` the Potency was “inactive”. In the case of `Cc1c(C)c2c(c(C)c1OC(=O)c1cccnc1)CC[C@@](C)(CCC[C@H](C)CCC[C@H](C)CCCC(C)C)O2`, the Potency is reported as “inactive”. In the case of `[Cu+]`, the Potency is reported as “inactive”. With `CCCC(=O)OC(C)(C)Cc1ccccc1` the Potency was “inactive”. For `CCCCCCCC`, the Potency was “inactive”. With `CCCC(=O)OCOC(=O)C1=C(C)NC(C)=C(C(=O)OC)C1c1cccc(Cl)c1Cl` (stereo not given) the Potency was “inactive”. For `COCCOc1cc2cc(C(=O)NC3CCN(C(C)C)CC3)n(CC(=O)Nc3ccc(Cl)cn3)c2cn1`, the Potency was “inactive”. With `CC(C)(C)CC(C)(C)c1ccc(Nc2ccc(C(C)(C)CC(C)(C)C)cc2)cc1` the viability change, negative = cytotoxic was -1.41% [at 8.39 µM] (inactive). In the case of `CC1(C)CCC[C@]2(C)[C@H]3CC(=O)O[C@]3(C)CC[C@@H]12`, the Potency is reported as “inactive”.
